Tests used:
[1] = tested on: Human papillomavirus type 1a protein E7 (residues 44-93); experiment: small molecules binding HPV E7 44-93 – biochemical, small-molecule microarray, residues 44-93, 635 nm fluorescence, primary screen (AID 1108); details: fluorescence 635 nm, higher = more signal;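 also: E7 fragment applied at 1 µg/mL in TBST for 1 h at 4 C; score combines spot fluorescence with its signal to noise ratio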
[2] = hepatitis C replication reporter changes, two-sided – Huh7 cells, luciferase reporter, HCV replication inhibitor project, primary screen (AID 1109); details: Huh7 HCV replicon luciferase reporter, 48 h; higher = more signal;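 also: huh7 hepatoma cells harbouring a luciferase neomycin HCV replicon reporter; luciferase luminescence as measure of HCV replicon replication; test concentration not given here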
[3] = molecular target: Left-right determination factor 2 (Homo sapiens) (UniProt O00292); experiment: small molecules binding LEFTY2 protein – biochemical, small-molecule microarray, 635 nm fluorescence scan, primary screen (AID 1110); details: higher = more signal
[4] = molecular target: Calmodulin-1 (Homo sapiens) (UniProt P0DP23); experiment: small molecules binding calmodulin-1 with EGTA – biochemical, small-molecule microarray, Cy5-labelled CALM1, profiling panel (AID 1111); details: Cy5-CALM1 binding fluorescence, higher = more signal;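 also: labelled calmodulin applied in Tris saline Tween buffer holding calcium plus EGTA and DTT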
[5] = molecular target: Calmodulin-1 (Homo sapiens) (UniProt P0DP23); experiment: small molecules binding Ca-loaded calmodulin-1 – biochemical, small-molecule microarray, Cy5-labelled CALM1, plus calcium, artefact control for SMM control-protein annotation, profiling panel (AID 1112); details: Cy5-CALM1 binding fluorescence, higher = more signal;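 also: score merges spot fluorescence with signal to noise from triplicate slides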
[6] = probe aWnt5a binding to arrayed compounds – biochemical, biotinylated probe, 635/667 nm fluorescence, primary screen (AID 1113); details: small-molecule microarray, higher = more signal;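 also: score merges 667 nm fluorescence intensity with signal-to-noise per printed feature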
[7] = probe aShh binding to arrayed compounds – biochemical, biotinylated probe, 635/667 nm fluorescence, primary screen (AID 1114); details: small-molecule microarray, higher = more signal;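 also: probe is biotin-labelled aShh protein from a stem cell growth factor screen; measures binding of labelled protein to compounds printed on the slide; score merges feature fluorescence at 667 nm with signal-to-noise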
[8] = probe aNog binding to arrayed compounds – biochemical, biotinylated probe, 635/667 nm fluorescence, primary screen (AID 1115); details: small-molecule microarray, higher = more signal;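 also: probe is biotinylated aNog protein used at 0.15 µg/mL for 1 h at 4 C; z-score combines 667 nm fluorescence of each spot with its signal to noise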
[9] = molecular target: Torsin-1A-interacting protein 1 (Homo sapiens) (UniProt Q5JTV8); experiment: compound microarray binding of lysate hLAP1 – cell lysate, small-molecule microarray, COS7 lysate, 635/667 nm fluorescence, primary screen (AID 1116); details: 635 nm fluorescence, higher = more signal
[10] = molecular target: Alpha-bungarotoxin (Bungarus multicinctus) (UniProt P60615); experiment: compounds binding labelled alpha-BTX control protein – biochemical, small-molecule microarray, Alexa647 label, 635/667 nm fluorescence, artefact control for SMM control protein annotation, profiling panel (AID 1117); details: alpha-BTX-A647 binding fluorescence, higher = more signal
Chain of Alpha-bungarotoxin (Bungarus multicinctus) (P60615 whole entry, looked up): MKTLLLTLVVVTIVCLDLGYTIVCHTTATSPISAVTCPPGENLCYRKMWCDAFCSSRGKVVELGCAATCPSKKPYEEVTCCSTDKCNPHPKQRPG

Chain of Torsin-1A-interacting protein 1 (Homo sapiens) (Q5JTV8 whole entry, looked up): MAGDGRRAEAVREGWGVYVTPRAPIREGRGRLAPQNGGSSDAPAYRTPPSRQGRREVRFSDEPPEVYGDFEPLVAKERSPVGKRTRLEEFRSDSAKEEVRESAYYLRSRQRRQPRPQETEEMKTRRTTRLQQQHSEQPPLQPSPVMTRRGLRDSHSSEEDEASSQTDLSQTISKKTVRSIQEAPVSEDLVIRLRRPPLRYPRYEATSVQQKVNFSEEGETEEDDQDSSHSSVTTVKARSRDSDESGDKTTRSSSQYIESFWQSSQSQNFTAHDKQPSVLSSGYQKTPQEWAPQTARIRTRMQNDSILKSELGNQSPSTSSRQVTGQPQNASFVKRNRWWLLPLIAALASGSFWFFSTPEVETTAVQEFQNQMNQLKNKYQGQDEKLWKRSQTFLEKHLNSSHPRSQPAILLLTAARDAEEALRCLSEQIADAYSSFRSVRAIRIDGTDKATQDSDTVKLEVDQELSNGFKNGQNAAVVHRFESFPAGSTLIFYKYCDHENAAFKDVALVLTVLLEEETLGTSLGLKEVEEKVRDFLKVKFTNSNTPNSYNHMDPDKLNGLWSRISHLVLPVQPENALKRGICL
Chain of Left-right determination factor 2 (Homo sapiens) (O00292 whole entry, looked up): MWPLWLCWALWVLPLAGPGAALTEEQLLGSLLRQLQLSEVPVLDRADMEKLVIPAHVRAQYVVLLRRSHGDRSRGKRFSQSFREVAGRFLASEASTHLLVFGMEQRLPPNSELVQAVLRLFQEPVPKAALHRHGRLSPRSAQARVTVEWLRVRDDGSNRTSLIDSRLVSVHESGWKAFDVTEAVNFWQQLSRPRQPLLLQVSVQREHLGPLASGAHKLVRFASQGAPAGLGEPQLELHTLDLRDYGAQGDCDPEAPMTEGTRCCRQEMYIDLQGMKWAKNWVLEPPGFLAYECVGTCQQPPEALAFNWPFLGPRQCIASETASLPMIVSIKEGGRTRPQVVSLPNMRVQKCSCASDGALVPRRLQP

SMILES: COc1cc(NN2C(C(O)c3cc(OC)c(OC)c(OC)c3)C=CC3C(=O)N(C)C(=O)C32)cc(OC)c1OC (stereo not given)
- composite z-score [1]: 1.09
- z-score [2]: -0.336
- composite z-score [3]: -0.229
- composite z-score [4]: 1.34
- composite z-score [5]: 0.278
- composite z-score [6]: 0.0599
- composite z-score [7]: 0.23
- composite z-score [8]: 0.849
- composite z-score [9]: 0.904
- composite z-score [10]: 1.24

SMILES: COCCOC(=O)N1C(=O)[C@@]2(c3cc(C#CC4=CCCCC4)ccc31)[C@H](C(=O)Nc1nc3ccccc3s1)[C@H]1C(=O)O[C@H](c3ccccc3)[C@H](c3ccccc3)N1[C@@H]2c1ccc(O)cc1
- composite z-score [1]: 1.39
- z-score [2]: -1.1
- composite z-score [3]: 0.647
- composite z-score [4]: 1.07
- composite z-score [5]: 0.641
- composite z-score [6]: -0.15
- composite z-score [7]: -0.51
- composite z-score [8]: -0.483
- composite z-score [9]: 0.666
- composite z-score [10]: 0.42

SMILES: C[C@@H]1NC(=O)[C@@H](Cc2ccccc2)NC(=O)[C@@]23C(=O)N[C@@H](Cc4ccccc4)C2[C@H](C)[C@@]2(C)O[C@H]2C3/C=C/C/C=C\CNC1=O (stereo not given in full)
- composite z-score [1]: 0.739
- z-score [2]: -0.857
- composite z-score [3]: -0.22
- composite z-score [4]: -0.744
- composite z-score [5]: -1.16
- composite z-score [6]: -0.222
- composite z-score [7]: -0.0471
- composite z-score [8]: -0.281
- composite z-score [9]: -0.0991
- composite z-score [10]: -0.537

SMILES: CCOC(=O)C[C@H]1[C@H](OC(=O)c2cc3ccccc3oc2=O)[C@@H](NC(=O)c2ccc3ccccc3n2)c2cc(OCCCO)ccc2N1C(=O)Cc1ccc(OC)cc1
- composite z-score [1]: 1.23
- z-score [2]: -1.96
- composite z-score [3]: 0.735
- composite z-score [4]: 0.228
- composite z-score [5]: -0.653
- composite z-score [6]: 0.0297
- composite z-score [7]: -0.0119
- composite z-score [8]: -0.0428
- composite z-score [9]: 0.726
- composite z-score [10]: 0.981

SMILES: CC(C)N1C(=O)C[C@@](C(=O)O)(c2ccc([N+](=O)[O-])cc2)[C@H]1c1ccc(CO)cc1
- composite z-score [1]: 0.48
- z-score [2]: 0.253
- composite z-score [3]: -1.14
- composite z-score [4]: 0.233
- composite z-score [5]: 0.432
- composite z-score [6]: -0.118
- composite z-score [7]: -0.153
- composite z-score [8]: -0.409
- composite z-score [9]: 0.335
- composite z-score [10]: -0.315

SMILES: COCCCNC(=O)[C@@]1(Sc2ccc(C)cc2)CC(=O)N(C2Cc3ccccc3C2)[C@@H]1c1ccc(CO)cc1
- composite z-score [1]: 0.52
- z-score [2]: -0.849
- composite z-score [3]: -1.15
- composite z-score [4]: -0.176
- composite z-score [5]: -0.0232
- composite z-score [6]: -0.227
- composite z-score [7]: -0.2
- composite z-score [8]: 0.551
- composite z-score [9]: 0.423
- composite z-score [10]: -0.715

SMILES: CC[C@@H]1C=C(C(=O)O)[C@H](c2ccccc2)N1S(=O)(=O)c1ccc(C)cc1
- composite z-score [1]: 0.807
- z-score [2]: -1.33
- composite z-score [3]: 0.0801
- composite z-score [4]: 1.6
- composite z-score [5]: 1.03
- composite z-score [6]: -0.113
- composite z-score [7]: 0.162
- composite z-score [8]: -0.398
- composite z-score [9]: 0.599
- composite z-score [10]: 1.39

SMILES: CC(C)N1C(=O)c2ccccc2[C@@H](C(=O)NCCN2CCOCC2)[C@@H]1c1ccc(CO)cc1
- composite z-score [1]: 0.0391
- z-score [2]: -0.476
- composite z-score [3]: -2.07
- composite z-score [4]: -0.346
- composite z-score [5]: 0.603
- composite z-score [6]: -0.256
- composite z-score [7]: -0.221
- composite z-score [8]: -0.321
- composite z-score [9]: -0.171
- composite z-score [10]: -1.25

SMILES: CCCCCCCCCC(O)C1C=CC2C(=O)N(c3ccccc3)C(=O)C2N1Nc1cc(OC)c(OC)c(OC)c1 (stereo not given)
- composite z-score [1]: 0.903
- z-score [2]: -2.58
- composite z-score [3]: -1.12
- composite z-score [4]: 1.01
- composite z-score [5]: 1.03
- composite z-score [6]: -0.0685
- composite z-score [7]: 0.239
- composite z-score [8]: 0.641
- composite z-score [9]: 0.559
- composite z-score [10]: 0.774

SMILES: CCOC(=O)C[C@H]1[C@H](OC(=O)c2ccc(-c3ccccc3)cc2)[C@@H](NC(=O)CC(C)C)c2cc(OCCCO)ccc2N1C(=O)c1ccc2ccccc2n1
- composite z-score [1]: 0.903
- z-score [2]: -1.3
- composite z-score [3]: 0.218
- composite z-score [4]: 0.326
- composite z-score [5]: -0.631
- composite z-score [6]: -0.0678
- composite z-score [7]: 0.0723
- composite z-score [8]: 0.39
- composite z-score [9]: -0.289
- composite z-score [10]: 0.0623

SMILES: COc1cc2c(cc1O)C(C1CC1)N(Cc1cccc(OC(F)(F)F)c1)CC2 (stereo not given)
- composite z-score [1]: -1.05
- z-score [2]: -2.75
- composite z-score [3]: -0.116
- composite z-score [4]: -1.67
- composite z-score [5]: -0.453
- composite z-score [6]: -0.062
- composite z-score [7]: -0.0793
- composite z-score [8]: -0.147
- composite z-score [9]: 0.108
- composite z-score [10]: -0.41

SMILES: C=C[C@@H](CO)N(Cc1ccc(OC)cc1)S(=O)(=O)c1ccc(Br)cc1
- composite z-score [1]: 0.19
- z-score [2]: -1.25
- composite z-score [3]: 0.211
- composite z-score [4]: -0.0366
- composite z-score [5]: -0.213
- composite z-score [6]: 0.0377
- composite z-score [7]: -0.0709
- composite z-score [8]: -0.201
- composite z-score [9]: 0.572
- composite z-score [10]: -0.0436

SMILES: Cc1ccc(S[C@]2(C(=O)NCC(F)(F)F)CC(=O)N(Cc3cc(C(F)(F)F)cc(C(F)(F)F)c3)[C@@H]2c2ccc(CO)cc2I)cc1
- composite z-score [1]: -0.886
- z-score [2]: -0.964
- composite z-score [3]: -0.868
- composite z-score [4]: -0.364
- composite z-score [5]: 0.0808
- composite z-score [6]: -0.231
- composite z-score [7]: -0.0035
- composite z-score [8]: -0.426
- composite z-score [9]: -0.152
- composite z-score [10]: -0.379

SMILES: CCOc1cc(C(O)C2C=CC3C(=O)NC(=O)C3N2Nc2ccc(Cl)cc2Cl)ccc1O (stereo not given)
- composite z-score [1]: -1.7
- z-score [2]: 0.822
- composite z-score [3]: -1.18
- composite z-score [4]: -0.07
- composite z-score [5]: -0.0008
- composite z-score [6]: -0.154
- composite z-score [7]: 0.0062
- composite z-score [8]: 0.119
- composite z-score [9]: 0.0975
- composite z-score [10]: -0.0945

SMILES: [N-]=[N+]=Nc1ccccc1[C@@H]1OC(c2ccc(OCCCO)cc2)=N[C@]1(Cc1ccccc1)C(=O)O
- composite z-score [1]: 1.4
- z-score [2]: 0.848
- composite z-score [3]: -0.529
- composite z-score [4]: 1.57
- composite z-score [5]: 0.886
- composite z-score [6]: 0.0391
- composite z-score [7]: 0.0659
- composite z-score [8]: 0.135
- composite z-score [9]: 1.35
- composite z-score [10]: 1.7

SMILES: CCCC=C(CCC)[C@@H](NC(=O)C(C)(C)C)c1ccc(C(=O)OC)cc1
- composite z-score [1]: 1.32
- z-score [2]: -1.01
- composite z-score [3]: -0.494
- composite z-score [4]: 1.72
- composite z-score [5]: 1.43
- composite z-score [6]: 0.191
- composite z-score [7]: 0.572
- composite z-score [8]: 1.98
- composite z-score [9]: 0.321
- composite z-score [10]: 1.5

From PubChem BioAssay
